RORg inh – blocks mouse ROR gamma transcriptional activity; Drosophila S2 Gal4-RORgamma UAS-luciferase reporter, 20 h; Potency, µM (titrated, usually from 53.6 µM), actives largely listed as inhibitors; actives 5.4% (n = 310,000); AID 2551; note: nearly all actives have a fitted effect of over 60% in size
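Stable Schneider cell line, Gal4 DNA-binding domain fused to ROR gamma, UAS-luciferase. Cmpd 1 hr RT → CuSO4 700 uM final → 20 hr RT → luciferase reagent 10 min → luminescence.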
TDP1 cell CPT – DT40-hTDP1 cell growth loss with CPT. actives 12% (n = 420,000). chicken DT40 Tdp1-/-;hTDP1 cells + 20 nM CPT, ATP luminescence, 48 h. Potency, µM (titrated, usually from 46.2 µM), most hits filed as inhibitors; note: nearly all actives have a fitted effect of over 55% in size
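Chicken DT40 Tdp1-/- cells complemented with human TDP1, 400 cells/well, exposed to compounds plus 20 nM camptothecin for at least 48 h at 37 C; viability read as ATP content by CellTiter-Glo luminescence.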
TDP1 block – blocks human tyrosyl-DNA phosphodiesterase 1 | Potency, µM (doses to about 130 µM), most hits filed as inhibitors | actives 0.28% (n = 350,000) | AID 485290 | recombinant TDP1, AlphaScreen DNA substrate cleavage; note: nearly all actives have a fitted effect of over 40% in size
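Tdp1 1 nM final; 15 min RT w/ cpd; substrate 15 nM, 5 min; beads 10 ug/ml, 10 min; AlphaScreen read. Neg ctrl: no enzyme.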
DT40 TDP1 no CPT – qHTS for Inhibitors of human tyrosyl-DNA phosphodiesterase 1 (TDP1): qHTS in cells in absence of CPT; DT40 Tdp1-/- hTDP1 cells, no CPT, ATP luminescence, 48 h; Potency, µM (top dose mostly 46.2 µM), actives largely listed as inhibitors; actives 15% (n = 420,000); AID 686978, 2013; note: nearly all actives have a fitted effect of over 55% in size
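Luminescent ATP content (CellTiter-Glo) served as the growth readout. Knockout chicken DT40 cells expressing human TDP1 were exposed to compounds without camptothecin for a minimum 48 hr at 37 °C.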
Gal4-VP16 FLuc – Gal4-VP16 reporter inhibition counter-screen | Drosophila S2 Gal4-VP16 UAS-luciferase, luminescence, 20 h | Potency, µM (series often up to 53.6 µM), actives largely listed as inhibitors | actives 3.5% (n = 310,000);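 note: Gal4-VP16 expression switched on by copper sulfate through the metallothionein promoter; nearly all actives have a fitted effect of over 50% in size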
A number is an active result; 0 = inactive; ? = inconclusive; - = no result given; ! = repeats disagree; [ ] = another dose, or the depositor's remark. This is a sample that favours compounds with a hit; in the whole collection about 19% have one here. Calls come from the whole dose curve; as a rule, active = well fitted curve in the direction sought with a large enough effect; inconclusive = small, poorly fitted or top-dose-only effect, or another doubt; inactive = no such curve, though single readings can be large; an effect the other way counts as inactive or inconclusive.

SMILES	RORg inh	TDP1 cell CPT	TDP1 block	DT40 TDP1 no CPT	Gal4-VP16 FLuc
CCOc1ccc(N(CC(=O)NC2CCC(C)CC2)S(=O)(=O)c2c(C)noc2C)cc1 (centres undefined)	0	?	0	?	0
O=C(CSc1nnc(COc2ccccc2)o1)N1CCOCC1	0.11µM	0	0	0	0
COc1cccc(CNC(=O)Nc2ccc3c(c2)N(C)C(=O)c2ccccc2S3)c1	-	23.1µM	0	?	-
CSc1ncccc1C(=O)N1CCCC(Nc2ccc(C)c(C)c2)C1 (centres undefined)	0	?	0	0	0
CC1(C)Cc2c(c(N3CCOCC3)nc3sc(C(=O)Nc4ccc(Cl)cc4)c(N)c23)CO1	?	?	0[0.0935 µM]	23µM	0
O=C(O)c1cc(O)c2c(c1)[C@H]([C@H]1c3cc(C(=O)O)cc(O)c3C(=O)c3c(O[C@@H]4O[C@H](CO)[C@@H](O)[C@H](O)[C@H]4O)cccc31)c1cccc(OC3O[C@H](CO)[C@@H](O)[C@H](O)[C@H]3O)c1C2=O (some centres undefined)	-	14.6µM	-	14.6µM	-
Cc1c(CCC(=O)N2CCC(C(=O)O)CC2)c(=O)oc2cc3oc4c(c3cc12)CCCC4	?	?	-	14.6µM	?
Cc1ccc(NC(=O)c2ccc(C)cc2)cc1	-	0	0	0	-
COc1cccc(CNC(=O)c2ccc(CS(=O)c3ccccc3)o2)c1 (centres undefined)	0	0	0	0	0
Cc1ccc(CC(=O)N2CCN(c3cccc(C(F)(F)F)c3)CC2)cc1	?	23µM	0	18µM	0
C[N+]1(C)CCC(=C2c3ccccc3CC(=O)c3sccc32)CC1	0	25.9µM	0	?	0
Cc1ccc([N+](=O)[O-])cc1Nc1nc(N2CCOCC2)nc(N2CCOCC2)n1	0	0	0	0	0
Cc1ccc(CCN2CC(C(=O)NC3CCCC3)CC2=O)cc1 (centres undefined)	0	0	0	0	0
CN(Cc1ccccc1)S(=O)(=O)c1ccc(NC(=S)NC(=O)C2CCCC2)cc1	5µM	5.2µM	0	4.6µM	?
COc1ccccc1-c1cc(C(=O)Nc2ccccc2SC)no1	0	?	0	0	0
CCSc1nc(N2CCCCC2)c2c(c1C#N)CCCC2	0	?	0	16µM	0
Cc1cc(NCc2ccccn2)nc2ccccc12	?	0	0	0	0
COCCCn1c(SCC(=O)Nc2ccc3c(c2)OCCO3)nnc1-c1ccoc1C	0	0	0	0	0
CC(C)n1cnnc1SCC(=O)Nc1ccc(N2CCCCC2)cc1	-	0	-	0	-
O=C(NCCCCNC(=O)c1ccccc1Cl)c1ccccc1Cl	0	0	-	0	0
COc1ccc(OC2CCN(S(=O)(=O)c3ccc(OC)cc3)CC2)cc1	?	?	0	?	0
CN1CCN(C(CNS(=O)(=O)c2ccc(Cl)cc2)c2cccnc2)CC1 (centres undefined)	0	0	0	0	0
CCn1cc(S(=O)(=O)c2ccc(Cl)cc2)c(=O)c2cc(F)c(N3CCOCC3)cc21	-	26µM	0	16µM	-
O=C1c2cc(S(=O)(=O)NCCO)ccc2-c2ccc(S(=O)(=O)NCCO)cc21	0	0	0	0	0
c1ccc(CNc2ccc3ccccc3n2)nc1	10µM	0	0	0	?
SMILES	RORg inh	TDP1 cell CPT	TDP1 block	DT40 TDP1 no CPT	Gal4-VP16 FLuc
COc1ccc(NC(=O)c2cc(-c3ccccc3OC)on2)cc1	0	2.8µM	0	2.8µM	0
Cc1ccc(-n2ncc(Cl)c2C(=O)NC2CC2)cc1	0	?	-	0	0
O=c1c(Cl)c(Cl)cnn1Cc1nnc(-c2ccc(Cl)cc2)o1	?	0.82µM	0	0.92µM	?
CC(C)(C)C(C(=O)NC1CCCC1)N1CCN(c2ncccc2C#N)CC1 (centres undefined)	-	16µM	-	?	-
O=S(=O)(Nc1ncccn1)c1ccc(NC(=S)NCCc2ccc(Cl)cc2)cc1	0	0	0	0	0
CCCCNC(=O)C[C@@H]1C[C@@]2(C(=O)OC)CCCCC=C2N(CCC2=CCCCC2)C1=O	-	?	-	18.4µM	-
COC(=O)C1=CNC=C(C(=O)OC)C1c1cccc2ccccc12	0	0	-	?	0

Compound activity (PubChem)
